In PubChem BioAssay (EPA / NIEHS):
The source made the active and inactive calls. How the source made its calls: active means hit-call score of the fitted dose curve at least 0.9, where 1 is the maximum; inactive means score below 0.9.

Experiment: ATG_BRE_CIS: Attagene CIS-FACTORIAL HepG2 Assay for human Bone Morphogenetic Protein (BMP) Response Element (BRE) (AID 2282933)
Conditions: HepG2 BMP response element reporter, Attagene transcription factor profiling; actives raise or lower the signal
Experimental: ATG_CIS is a cell-based, multiplexed-readout assay that uses HepG2, a human liver cell line, with measurements taken at 24 hours after chemical dosing in a 24-well plate.ATG_BRE_CIS is one of 52 assay component(s) measured or calculated from the ATG_CIS assay. It is designed to make measurements of mRNA induction, a form of inducible reporter, as detected with fluorescence intensity signals by Reverse transcription polymerase chain reaction (RT-PCR) and Capillary electrophoresis technology.Data from the assay component ATG_BRE_CIS was analyzed into 1 assay endpoint. This assay endpoint, ATG_BRE_CIS, was analyzed with bidirectional fitting relative to DMSO as the negative control and baseline of activity. Using a type of inducible reporter, measures of mRNA for gain or loss-of-signal activity can be used to understand the reporter gene at the transcription factor-level as they relate to the gene SMAD1. Furthermore, this assay endpoint can be referred to as a primary readout, because this assay has produced multiple assay endpoints where this one serves a reporter gene function. To generalize the intended target to other relatable targets, this assay endpoint is annotated to the dna binding intended target family, where the subfamily is Smad protein.
Human liver HepG2 cells are transiently transfected with multiple reporter transcription units (MRTUs) in 6-well plates using FuGene 6 reagent (Roche; 3 ml FuGene/1 mg DNA). The MRTU constructs are regulated by a cis-regulating element (promoter). […] A major difference between the CIS and TRANS system is that in CIS activities of endogenous TFs are measured, whereas the TRANS assay evaluates changes in activities of exogenous, chimeric NR-Gal4 proteins. […] At the end of 24 hour incubation, total RNA was isolated using TriZol reagent (Invitrogen). The isolated RNA is then reverse-transcribed using oligo(dT) primer and Mo-MLV reverse transcriptase (Invitrogen) with DNAse I (Ambion) treatment for 30 min. The one-tenth of the produced cDNA was amplified by PCR using Taq DNA polymerase (Invitrogen) and two reporter sequence-specific primers. The PCR products were fluorescently labeled by primer extension with 6-arboxyfluorescein (6-FAM) 5'-labeled reporter sequence-specific primer (2 min at 95 C, 20 s at 68 C and 10 min at 72 C) and these products were digested with 5U of HpaI (New England Biolabs) for 2h at 37 C. The fragments were purified using Qiaquick PCR columns (Qiagen), analyzed on an ABI 3130xL genetic analyzer (Applied Biosystems) with peak positions identified by using a set of X-rhodamine (ROX)-labeled MapMarker1000 molecular weight standards (BioVentures). The raw capillary electrophoresis data was processed using Attagraph software (Attagene).

Structure (SMILES)	outcome	AC50
OCCN(CCO)c1ccccc1	inactive	
CCCCCCCCCCOS(=O)(=O)O	inactive	
Cc1ccc2c(c1)C(=O)c1ccccc1C2=O	inactive	
CC(C)CCCCCOC(=O)CCS	inactive	
CC(C)c1ccc2cc(C(C)C)ccc2c1	inactive	
CC(C)C(=O)C(C)C	inactive	
O=c1cc(-c2ccccc2)oc2ccccc12		133 µM (active)
C=CC(=O)OCCC(=O)O	inactive	
COc1ccc(-c2coc3cc(O)ccc3c2=O)cc1	inactive	
Cc1ccc(C2OC[C@@H]3OC(c4ccc(C)cc4)O[C@H]([C@H](O)CO)[C@@H]3O2)cc1 (stereo not given in full)	inactive	
CCO[Si](C)(OCC)OCC	inactive	
c1c[nH]cn1	inactive	
Cc1ccc2oc(=O)ccc2c1	inactive	
CCCCC/C=C\CCC=O	inactive	
CO[Si](CCC1CCC2OC2C1)(OC)OC (stereo not given)	inactive	
c1cc(C(c2ccc(OCC3CO3)cc2)C(c2ccc(OCC3CO3)cc2)c2ccc(OCC3CO3)cc2)ccc1OCC1CO1 (stereo not given)	inactive	
O=C(O)C(c1ccc(Cl)cc1)c1ccc(Cl)cc1	inactive	
C=CCOc1c(Br)cc(Br)cc1Br	inactive	
CCN(CC#N)c1cccc(C)c1	inactive	
CCCCCCCCCCCCCCCC(=O)OCC	inactive	

Structure (SMILES)	outcome	AC50
O=c1n(CCO)c(=O)n(CCO)c(=O)n1CCO	inactive	
OC1CCCCCCCCCCC1	inactive	
O=C1CCCCCCCCCCC(=O)OCCO1	inactive	
CCCCCc1ccc(Cl)cc1	inactive	
NC(=O)N=NC(N)=O		35 µM (active)
CCOC(F)(F)C(F)(F)C(F)(F)C(F)(F)F	inactive	
C=C[Si](C)(C)O[Si](C)(C)C=C	inactive	
CC(=O)NS(=O)(=O)c1ccc(N)cc1	inactive	
COc1ccc2nc(N)sc2c1	inactive	
O=C(OCC1CCC2OC2C1)C1CCC2OC2C1 (stereo not given)	inactive	
C=CCCCCCCCCC(=O)OCCCC	inactive	
CCN(CCC#N)c1ccc(N=Nc2c(Cl)cc([N+](=O)[O-])cc2Cl)cc1	inactive	
CN1C(=O)N(C)C(O)C1O (stereo not given)	inactive	
CC=CCO	inactive	
c1ccc(CNCc2ccccc2)cc1	inactive	
CC(C)c1ccc(C#N)cc1	inactive	
CC(C)C1=CC2=CC[C@@H]3[C@](C)(CCC[C@@]3(C)C(=O)O)[C@H]2CC1	inactive	
CCCCCCCCCCCSCC(=O)O	inactive	
O=C1c2cccc(O)c2C(=O)c2c(O)cc(CO)cc21	inactive	
O=C(Oc1ccccc1)c1ccc2ccccc2c1O		76.2 µM (active)
